# Laboratory results from PubChem BioAssay (NCATS).
# Inconclusive results are not listed. A call without a number means that no potency is given here. Unmarked numbers belong to inactive results. Calls of active or inactive are those of the source. Calls follow the shape of the dose curve; as a rule, active = well fitted curve in the direction sought with a large enough effect; inconclusive = small, poorly fitted or top-dose-only effect, or another doubt; inactive = no such curve, though single readings can be large; an effect the other way counts as inactive or inconclusive.
# Legend:
# MCC-13 = experiment: qHTS assay to identify novel small-molecules to repurpose for Merkel cell carcinoma treatment (AID 1296009); details: MCC and control cell lines, CellTiter-Glo viability, 72 h; series mostly up to 46 µM; also: nearly all actives have a fitted effect of over 60% in size
# Procedure, shortened: (§1)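 Cell viability, measured as CellTiter-Glo luminescence, was normalized between DMSO and no-cell wells. The cells had been exposed to 8- or 11-point compound dilutions for 72 hr at 37 degree celsius.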
# MCC-26 = experiment: as above; details: MCC and control cell lines, CellTiter-Glo viability, 72 h; series mostly up to 46 µM
# Procedure, shortened: as §1
# MKL-1 = experiment: as above; details: MCC and control cell lines, CellTiter-Glo viability, 72 h; series mostly up to 46 µM
# Procedure, shortened: as §1
# MKL-2 = experiment: as above; details: MCC and control cell lines, CellTiter-Glo viability, 72 h; series mostly up to 46 µM
# Procedure, shortened: as §1
# NIH3T3 = experiment: as above; details: MCC and control cell lines, CellTiter-Glo viability, 72 h; at 44.8 µM (top of the series) unless noted
# Procedure, shortened: as §1
# UISO = experiment: as above; details: MCC and control cell lines, CellTiter-Glo viability, 72 h; series mostly up to 46 µM
# Procedure, shortened: as §1
# WaGa = experiment: as above; details: MCC and control cell lines, CellTiter-Glo viability, 72 h; series mostly up to 46 µM
# Procedure, shortened: as §1
# C33A = experiment: Primary qHTS to identify gynecologic anti-cancer compounds using libraries of approved drugs and bioactive compounds (AID 1345084); details: Gynecologic cancer cell panel viability, ATPlite luminescence, 48 h; series mostly up to 57.5 µM; also: nearly all actives have a fitted effect of over 55% in size; also: potency is read from the fitted curve at half-maximal effect
# Procedure, shortened: (§2)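 Five-concentration response, 48 h; readout is ATP-driven luciferase luminescence.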
# CASKI = experiment: as above; details: Gynecologic cancer cell panel viability, ATPlite luminescence, 48 h; series mostly up to 57.5 µM
# Procedure, shortened: as §2
# Es-2 = experiment: as above; details: Gynecologic cancer cell panel viability, ATPlite luminescence, 48 h; series mostly up to 57.5 µM
# Procedure, shortened: as §2
# HeLa = experiment: as above; details: Gynecologic cancer cell panel viability, ATPlite luminescence, 48 h; series mostly up to 57.5 µM
# Procedure, shortened: as §2
# Hek293T = experiment: as above; details: Gynecologic cancer cell panel viability, ATPlite luminescence, 48 h, control line for the selectivity index; series mostly up to 57.5 µM
# Procedure, shortened: as §2
# JEG-3 = experiment: as above; details: Gynecologic cancer cell panel viability, ATPlite luminescence, 48 h; series mostly up to 57.5 µM
# Procedure, shortened: as §2
# OV90 = experiment: as above; details: Gynecologic cancer cell panel viability, ATPlite luminescence, 48 h; series mostly up to 57.5 µM
# Procedure, shortened: as §2
# PA-1 = experiment: as above; details: Gynecologic cancer cell panel viability, ATPlite luminescence, 48 h; series mostly up to 57.5 µM
# Procedure, shortened: as §2
# SKOV3 = experiment: as above; details: Gynecologic cancer cell panel viability, ATPlite luminescence, 48 h; series mostly up to 57.5 µM
# Procedure, shortened: as §2
# Tov-21-G = experiment: as above; details: Gynecologic cancer cell panel viability, ATPlite luminescence, 48 h; series mostly up to 57.5 µM
# Procedure, shortened: as §2
# Tov112D = experiment: as above; details: Gynecologic cancer cell panel viability, ATPlite luminescence, 48 h; series mostly up to 57.5 µM
# Procedure, shortened: as §2
# [1] = Drug repurposing screens with cells derived from glioblastoma tumor samples (AID 1345199); details: GBM patient neurospheres viability, ATP luminescence, 48 h; also: nearly all actives have a fitted effect of over 40% in size; also: potency is read from the fitted curve at half-maximal effect
# Procedure, shortened: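 Primary testing used CD133+ neurospheres from four GBM patients, seven concentrations, 48 h exposure and ATP-based viability; confirmation added three slower-growing patient lines.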
# CAOV3 = experiment: Primary qHTS to identify gynecologic anti-cancer compounds using libraries of approved drugs and bioactive compounds (AID 1345084); details: Gynecologic cancer cell panel viability, ATPlite luminescence, 48 h; series mostly up to 57.5 µM; also: nearly all actives have a fitted effect of over 55% in size; also: potency is read from the fitted curve at half-maximal effect
# Procedure, shortened: as §2
# [2] = at 45.9 µM (top of the series), tumour line B
# [3] = at 45.9 µM (top of the series), tumour line D
# [4] = at 46 µM (top of the series), tumour line A
smiles,measurement,setting,value
Cc1ccc(N=CN(C)C=Nc2ccc(C)cc2C)c(C)c1,Potency,MCC-13,inactive
same,Potency,MCC-26,inactive
same,Potency,MKL-1,inactive
same,Potency,MKL-2,inactive
same,outcome,NIH3T3,inactive
same,Potency,UISO,inactive
same,Potency,WaGa,inactive
same,Potency,C33A,inactive
same,Potency,CASKI,inactive
same,Potency,Es-2,inactive
same,Potency,HeLa,inactive
same,Potency,Hek293T,inactive
same,Potency,JEG-3,inactive
same,Potency,OV90,inactive
same,Potency,PA-1,inactive
same,Potency,SKOV3,inactive
same,Potency,Tov-21-G,inactive
same,Potency,Tov112D,inactive
same,"activity, negative = cell killing",[1]; [2],-15.5%
same,"activity, negative = cell killing",[1]; [3],-9.79%
COP(=S)(OC)Oc1ccc(Sc2ccc(OP(=S)(OC)OC)cc2)cc1,Potency,MCC-13,inactive
same,Potency,MCC-26,inactive
same,Potency,MKL-1,inactive
same,Potency,MKL-2,inactive
same,outcome,NIH3T3,inactive
same,Potency,UISO,inactive
same,Potency,WaGa,inactive
same,Potency,C33A,inactive
same,Potency,CAOV3,inactive
same,Potency,CASKI,inactive
same,Potency,Es-2,inactive
same,Potency,HeLa,inactive
same,Potency,JEG-3,inactive
same,Potency,OV90,inactive
same,Potency,PA-1,inactive
same,Potency,SKOV3,inactive
same,Potency,Tov-21-G,inactive
same,Potency,Tov112D,inactive
CC1Sc2c(C(=O)O)c(=O)c3cc(F)c(N4CCNCC4)cc3n21 (stereo unspecified),Potency,MCC-13,inactive
same,Potency,MCC-26,inactive
same,Potency,MKL-1,inactive
same,Potency,MKL-2,inactive
same,outcome,NIH3T3,inactive
same,Potency,UISO,inactive
same,Potency,C33A,inactive
same,Potency,CAOV3,inactive
same,Potency,CASKI,inactive
same,Potency,Es-2,inactive
same,Potency,HeLa,inactive
same,Potency,Hek293T,inactive
same,Potency,JEG-3,inactive
same,Potency,OV90,inactive
same,Potency,PA-1,inactive
same,Potency,Tov-21-G,inactive
same,Potency,Tov112D,inactive
C1CN2CCC1CC2,Potency,MCC-13,inactive
same,Potency,MCC-26,inactive
same,Potency,MKL-1,inactive
same,Potency,MKL-2,inactive
same,outcome,NIH3T3,inactive
same,Potency,UISO,inactive
same,Potency,WaGa,inactive
same,Potency,C33A,inactive
same,Potency,CAOV3,inactive
same,Potency,CASKI,inactive
same,Potency,Es-2,inactive
same,Potency,HeLa,inactive
same,Potency,Hek293T,inactive
same,Potency,JEG-3,inactive
same,Potency,OV90,25.1 µM (active)
same,Potency,PA-1,inactive
same,Potency,Tov-21-G,inactive
same,Potency,Tov112D,inactive
CCC1(c2cccc(O)c2)CCCCN(C)C1 (stereo unspecified),Potency,MCC-13,inactive
same,Potency,MCC-26,inactive
same,Potency,MKL-1,inactive
same,Potency,MKL-2,inactive
same,Potency,UISO,inactive
same,Potency,WaGa,inactive
same,Potency,C33A,inactive
same,Potency,CAOV3,inactive
same,Potency,CASKI,inactive
same,Potency,Es-2,inactive
same,Potency,HeLa,inactive
same,Potency,Hek293T,inactive
same,Potency,JEG-3,inactive
same,Potency,OV90,inactive
same,Potency,PA-1,inactive
same,Potency,SKOV3,inactive
same,Potency,Tov-21-G,inactive
same,Potency,Tov112D,inactive
same,"activity, negative = cell killing","[1]; at 21.2 µM (top of the series), tumour line B",-5.3%
same,"activity, negative = cell killing","[1]; at 21.2 µM (top of the series), tumour line D",-23.7%
COCC(=O)N(c1c(C)cccc1C)C(C)C(=O)OC (stereo unspecified),Potency,MCC-13,inactive
same,Potency,MCC-26,inactive
same,Potency,MKL-1,inactive
same,Potency,MKL-2,inactive
same,outcome,NIH3T3,inactive
same,Potency,UISO,inactive
same,Potency,WaGa,inactive
same,Potency,C33A,inactive
same,Potency,CAOV3,inactive
same,Potency,CASKI,inactive
same,Potency,Es-2,inactive
same,Potency,HeLa,inactive
same,Potency,Hek293T,inactive
same,Potency,JEG-3,inactive
same,Potency,OV90,inactive
same,Potency,PA-1,inactive
same,Potency,SKOV3,inactive
same,Potency,Tov-21-G,inactive
same,Potency,Tov112D,inactive
same,"activity, negative = cell killing",[1]; [2],-6.18%
same,"activity, negative = cell killing",[1]; [3],-6.37%
COP(=O)(OC)OC=C(Cl)Cl,Potency,MCC-13,inactive
same,Potency,MCC-26,inactive
same,Potency,MKL-1,inactive
same,Potency,MKL-2,inactive
same,outcome,NIH3T3,inactive
same,Potency,UISO,inactive
same,Potency,WaGa,inactive
same,Potency,C33A,inactive
same,Potency,CAOV3,inactive
same,Potency,CASKI,inactive
same,Potency,Es-2,inactive
same,Potency,HeLa,inactive
same,Potency,Hek293T,inactive
same,Potency,JEG-3,inactive
same,Potency,OV90,inactive
same,Potency,PA-1,inactive
same,Potency,SKOV3,inactive
same,Potency,Tov-21-G,inactive
same,Potency,Tov112D,inactive
same,Potency,[1]; tumour line A,7.08 µM (active)
O=C(CCCCl)c1ccc(F)cc1,Potency,MCC-13,inactive
same,Potency,MCC-26,inactive
same,Potency,MKL-1,inactive
same,Potency,MKL-2,inactive
same,Potency,UISO,inactive
same,Potency,WaGa,inactive
same,Potency,C33A,inactive
same,Potency,CAOV3,inactive
same,Potency,CASKI,inactive
same,Potency,Es-2,inactive
same,Potency,HeLa,inactive
same,Potency,Hek293T,inactive
same,Potency,JEG-3,inactive
same,Potency,OV90,inactive
same,Potency,PA-1,inactive
same,Potency,SKOV3,inactive
same,Potency,Tov-21-G,inactive
same,Potency,Tov112D,inactive
COc1cc(N)c(Cl)cc1C(=O)NC1CN2CCC1CC2 (stereo unspecified),Potency,MCC-13,inactive
same,Potency,MCC-26,inactive
same,Potency,MKL-1,inactive
same,Potency,MKL-2,inactive
same,outcome,NIH3T3,inactive
same,Potency,UISO,inactive
same,Potency,WaGa,inactive
same,Potency,C33A,inactive
same,Potency,CASKI,inactive
same,Potency,Es-2,inactive
same,Potency,HeLa,inactive
same,Potency,Hek293T,inactive
same,Potency,JEG-3,inactive
same,Potency,OV90,inactive
same,Potency,PA-1,inactive
same,Potency,SKOV3,inactive
same,Potency,Tov-21-G,inactive
same,Potency,Tov112D,inactive
same,"activity, negative = cell killing",[1]; [2],-1.32%
same,"activity, negative = cell killing",[1]; [3],1.82%
CCc1ccc(C2CCNCC2)cc1,Potency,MCC-13,inactive
same,Potency,MCC-26,inactive
same,Potency,MKL-1,inactive
same,Potency,MKL-2,inactive
same,Potency,UISO,inactive
same,Potency,WaGa,inactive
same,Potency,C33A,inactive
same,Potency,CAOV3,inactive
same,Potency,CASKI,inactive
same,Potency,Es-2,inactive
same,Potency,HeLa,inactive
same,Potency,Hek293T,inactive
same,Potency,JEG-3,inactive
same,Potency,OV90,inactive
same,Potency,PA-1,inactive
same,Potency,SKOV3,inactive
same,Potency,Tov-21-G,inactive
same,Potency,Tov112D,inactive
CCC1(CC)C(=O)NC(=O)NC1=O,Potency,MCC-13,inactive
same,Potency,MCC-26,inactive
same,Potency,MKL-1,inactive
same,Potency,MKL-2,inactive
same,outcome,NIH3T3,inactive
same,Potency,UISO,inactive
same,Potency,WaGa,inactive
same,Potency,C33A,inactive
same,Potency,CAOV3,inactive
same,Potency,CASKI,inactive
same,Potency,Es-2,inactive
same,Potency,HeLa,inactive
same,Potency,JEG-3,inactive
same,Potency,OV90,inactive
same,Potency,PA-1,inactive
same,Potency,SKOV3,inactive
same,Potency,Tov-21-G,inactive
same,Potency,Tov112D,inactive
same,"activity, negative = cell killing",[1]; [2],3.52%
same,"activity, negative = cell killing",[1]; [3],-15.8%
same,"activity, negative = cell killing",[1]; [4],-22.6%
COC(=O)C1=CCCN(C)C1,Potency,MCC-13,inactive
same,Potency,MCC-26,inactive
same,Potency,MKL-1,inactive
same,Potency,MKL-2,inactive
same,outcome,NIH3T3,inactive
same,Potency,UISO,inactive
same,Potency,WaGa,inactive
same,Potency,C33A,inactive
same,Potency,CAOV3,inactive
same,Potency,CASKI,inactive
same,Potency,Es-2,inactive
same,Potency,HeLa,inactive
same,Potency,Hek293T,inactive
same,Potency,JEG-3,inactive
same,Potency,OV90,inactive
same,Potency,PA-1,inactive
same,Potency,SKOV3,inactive
same,Potency,Tov-21-G,inactive
same,Potency,Tov112D,inactive
same,"activity, negative = cell killing",[1]; [2],-5.77%
same,"activity, negative = cell killing",[1]; [3],-12.9%
same,"activity, negative = cell killing",[1]; [4],-22.4%
CCOC(=O)C(c1c(O)c2ccccc2oc1=O)c1c(O)c2ccccc2oc1=O,Potency,MCC-13,inactive
same,Potency,MCC-26,inactive
same,Potency,MKL-1,inactive
same,Potency,MKL-2,inactive
same,outcome,NIH3T3,inactive
same,Potency,UISO,inactive
same,Potency,WaGa,inactive
same,Potency,C33A,inactive
same,Potency,CASKI,inactive
same,Potency,Es-2,inactive
same,Potency,HeLa,inactive
same,Potency,Hek293T,inactive
same,Potency,JEG-3,inactive
same,Potency,OV90,inactive
same,Potency,PA-1,inactive
same,Potency,SKOV3,inactive
same,Potency,Tov-21-G,inactive
same,Potency,Tov112D,inactive
